# Results filed as inconclusive are left out. Where a call stands in place of a potency, no number is given. Activity calls are given as the source filed them. The call rests on the fitted dose curve; in most records, active means well fitted inhibition curve with a large enough effect; inconclusive means small, poorly fitted or top-dose-only effect; inactive means flat fitted curve, though single readings scatter.
# System: CRL-7250
# Assay: Cytotoxic Profiling of Annotated Libraries Using Quantitative High-Throughput Screening (AID 1296008); further: nearly all actives have a fitted effect of over 60% in size
# Conditions: Five cell lines viability, CellTiter-Glo ATP luminescence, 48-72 h; max response: active compounds read low
# Method in brief: (§1)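 Cells exposed to compounds for 48 or 72 hr at 37 degrees Celsius. Viability read as ATP-coupled luminescence with CellTiter-Glo after 10 min at room temperature.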
# Potency means the concentration at half of the fitted maximal effect.
SMILES,outcome,Potency,max response
COc1ccc(-c2cnc3c(-c4cccc5ncccc45)cnn3c2)cc1,inactive,–,–
O=C(O)CSc1cc(NS(=O)(=O)c2ccc(Br)cc2)c2ccccc2c1O,–,23.1 µM (active),–
NCC(CNc1nc(Nc2cccc(NC(=O)N3CCCC3)c2)ncc1I)C(=O)c1cccs1 (stereo not given),–,–,-26% (inactive)
Cc1nc2cc(C(=O)NCc3ccccn3)nn2c(C)c1Cc1cccc(Cl)c1,inactive,–,–
CCN(CC)CCCCCCNc1cc(OC)cc2c(C)ccnc12,–,–,-13.4% (inactive)
CCC(C)C(=O)Oc1cc(C)ccc1C1(COC(=O)C(C)C)CO1 (stereo not given),–,–,-0.891% (inactive)
CCOc1cccc(NC(=O)c2ccc(N3CCCC3)c(C(F)(F)F)c2)c1,–,–,-10.4% (inactive)
Cc1ccc(OC[C@H](O)[C@H](C)NC(C)C)c2c1CCC2,–,–,-3.77% (inactive)
Cc1csc(N(C(=O)CSc2ccc(-c3ccccc3)nn2)C2CC2)n1,–,–,-10.7% (inactive)
O=C(NCCCNc1nc(Nc2cccc(CN3CCOCC3)c2)ncc1C1CC1)C1CCC1,–,5.8 µM (active),–
C=C1C(=O)OC2C=C(C)CC/C=C(\CO)CC(O)C12 (stereo not given),–,–,-3.89% (inactive)
CC(C)(O)c1ccc2c(c1)ncn2-c1cccc(-c2ccccc2C#N)c1,inactive,–,–
O=C(O)C1=CO[C@@H](O[C@@H]2O[C@H](CO)[C@@H](O)[C@H](O)[C@H]2O)[C@@H]2C(CO)=CC[C@H]12,–,–,-1.39% (inactive)
CN1CCC(c2cn(C)c3ccc(OS(=O)(=O)c4c(F)cccc4F)cc23)CC1,inactive,–,–
C=C1C(=O)OC2/C=C(\C)CC/C=C(\C=O)C(OC)C(OC(=O)C(C)CC)C12 (stereo not given),–,–,-23.9% (inactive)
CCOc1ccc(CCNC(=O)c2cc3sc(Cl)cc3n2C)cc1OCC,–,–,-5.08% (inactive)
C=C(C(=O)OC)[C@@H]1CC=C2C=CC(=O)[C@H](C)[C@@]2(C)C1,–,–,4.23% (inactive)
CC(C)(C)c1ccc2c(c1)CC[C@H]2NC(=O)Nc1cccc2[nH]ncc12,–,–,-3.64% (inactive)
O=C(OC1CN2CCC1CC2)N1CCc2ccccc2C1c1ccccc1 (stereo not given),–,–,0.185% (inactive)
CCn1c(=O)n([C@H]2CCCN(c3nccc(-c4cc5ccccc5o4)n3)C2)c2ccccc21,inactive,–,–

SMILES,outcome,Potency,max response
CC(C)S(=O)(=O)c1ccc2nccc(Nc3ccc4scnc4c3)c2c1,–,–,-19% (inactive)
O=c1cc(OCc2ccc(F)cc2)ccn1-c1ccc(OCCN2CCCC2)cc1,–,–,-11.7% (inactive)
CC(=O)c1ccc2c(c1)[C@H](NC(=O)c1ccc(F)c(Cl)c1)[C@H](O)C(C)(C)O2,–,–,-9.32% (inactive)
CN(C)c1cccc(Oc2cnc(Nc3cccc(O)c3)nc2)c1,–,–,4.02% (inactive)
O=C(O)c1ccc(S(=O)(=O)N(Cc2ccc(OC(F)(F)F)cc2)c2ncc(C(F)(F)F)cc2Cl)cc1,–,–,-3.34% (inactive)
CN1CCN(C2=Nc3ccccc3Nc3ccc(Cl)cc32)CC1,–,–,-0.222% (inactive)
COc1cc(C(=O)NC(=S)Nc2cccc(NC(=O)c3ccccc3)c2)cc(OC)c1OC,–,–,-13% (inactive)
COC1C(OC(=O)/C=C/C=C/C=C/C=C/C(=O)O)CCC2(CO2)C1C1(C)OC1CC=C(C)C (stereo not given),–,–,-15.2% (inactive)
O=C(NCC1(c2nc(-c3ccccc3)cs2)CCOCC1)c1cccc(-c2noc(C(F)(F)F)n2)c1,–,–,-0.2% (inactive)
COc1ccc(CCN(C)CCCOc2nsc(-c3ccccc3)n2)cc1OC,inactive,–,–
CN[C@H]1CC[C@@H](c2ccc(Cl)c(Cl)c2)c2ccccc21,–,3.76 µM (active),–
O=[N+]([O-])c1ccc(Oc2ccc3c(c2)CCC(c2ccccc2)O3)nc1 (stereo not given),inactive,–,–
Cc1c(NC(=O)c2cc3c(s2)CCCC3)cccc1-c1cn(C)c(=O)c(Nc2ccc(C3C(=O)N(C)CCN3C)cc2)n1 (stereo not given),–,–,-5.13% (inactive)
O=C(Nc1ccccc1C(=O)Nc1ccc(CCO)cc1)c1ccc([N+](=O)[O-])cc1,–,–,-0.113% (inactive)
CC(C)Nc1nc(Nc2ccccc2)nc(-c2ccccc2)n1,–,–,-10.5% (inactive)
CCOc1nc(NC(=O)Cc2cc(OC)ccc2OC)cc(N)c1C#N,–,–,-9.74% (inactive)
COc1ccccc1OCCN1CC(COc2cccc3[nH]c4ccccc4c23)OCC1=O (stereo not given),inactive,–,–
COc1ccc(C(=O)O[C@H]2C=COC=C3C=C4C(=O)N(C)C(=S)C(=O)N4[C@@H]32)cc1Oc1cc(C=O)ccc1O,–,–,-5.08% (inactive)
CCNC1(C(N)=O)CCN(c2ncnc3c2nc(-c2ccccc2Cl)n3-c2ccc(Cl)cc2)CC1,inactive,–,–
CC1(C)CCCC2(C)C1C(OC(=O)/C=C/C=C/C=O)C=C1COC(=O)C12O (stereo not given),–,–,-21.2% (inactive)

# System: HaCat
# Assay: as above
# Conditions: Five cell lines viability, CellTiter-Glo ATP luminescence, 48-72 h; max response: active compounds read low
# Method in brief: as §1
SMILES,outcome,max response,Potency
COc1ccc(-c2cnc3c(-c4cccc5ncccc45)cnn3c2)cc1,inactive,–,–
O=C(O)CSc1cc(NS(=O)(=O)c2ccc(Br)cc2)c2ccccc2c1O,inactive,–,–
NCC(CNc1nc(Nc2cccc(NC(=O)N3CCCC3)c2)ncc1I)C(=O)c1cccs1 (stereo not given),inactive,–,–
Cc1nc2cc(C(=O)NCc3ccccn3)nn2c(C)c1Cc1cccc(Cl)c1,inactive,–,–
CCN(CC)CCCCCCNc1cc(OC)cc2c(C)ccnc12,inactive,–,–
CCC(C)C(=O)Oc1cc(C)ccc1C1(COC(=O)C(C)C)CO1 (stereo not given),inactive,–,–
CCOc1cccc(NC(=O)c2ccc(N3CCCC3)c(C(F)(F)F)c2)c1,inactive,–,–
Cc1ccc(OC[C@H](O)[C@H](C)NC(C)C)c2c1CCC2,inactive,–,–
Cc1csc(N(C(=O)CSc2ccc(-c3ccccc3)nn2)C2CC2)n1,inactive,–,–
O=C(NCCCNc1nc(Nc2cccc(CN3CCOCC3)c2)ncc1C1CC1)C1CCC1,inactive,–,–
C=C1C(=O)OC2C=C(C)CC/C=C(\CO)CC(O)C12 (stereo not given),inactive,–,–
CC(C)(O)c1ccc2c(c1)ncn2-c1cccc(-c2ccccc2C#N)c1,inactive,–,–
O=C(O)C1=CO[C@@H](O[C@@H]2O[C@H](CO)[C@@H](O)[C@H](O)[C@H]2O)[C@@H]2C(CO)=CC[C@H]12,inactive,–,–
CN1CCC(c2cn(C)c3ccc(OS(=O)(=O)c4c(F)cccc4F)cc23)CC1,inactive,–,–
C=C1C(=O)OC2/C=C(\C)CC/C=C(\C=O)C(OC)C(OC(=O)C(C)CC)C12 (stereo not given),inactive,–,–
CCOc1ccc(CCNC(=O)c2cc3sc(Cl)cc3n2C)cc1OCC,inactive,–,–
C=C(C(=O)OC)[C@@H]1CC=C2C=CC(=O)[C@H](C)[C@@]2(C)C1,inactive,–,–
CC(C)(C)c1ccc2c(c1)CC[C@H]2NC(=O)Nc1cccc2[nH]ncc12,inactive,–,–
O=C(OC1CN2CCC1CC2)N1CCc2ccccc2C1c1ccccc1 (stereo not given),inactive,–,–
CCn1c(=O)n([C@H]2CCCN(c3nccc(-c4cc5ccccc5o4)n3)C2)c2ccccc21,inactive,–,–

SMILES,outcome,max response,Potency
CC(C)S(=O)(=O)c1ccc2nccc(Nc3ccc4scnc4c3)c2c1,inactive,–,–
O=c1cc(OCc2ccc(F)cc2)ccn1-c1ccc(OCCN2CCCC2)cc1,inactive,–,–
CC(=O)c1ccc2c(c1)[C@H](NC(=O)c1ccc(F)c(Cl)c1)[C@H](O)C(C)(C)O2,inactive,–,–
CN(C)c1cccc(Oc2cnc(Nc3cccc(O)c3)nc2)c1,inactive,–,–
O=C(O)c1ccc(S(=O)(=O)N(Cc2ccc(OC(F)(F)F)cc2)c2ncc(C(F)(F)F)cc2Cl)cc1,inactive,–,–
CN1CCN(C2=Nc3ccccc3Nc3ccc(Cl)cc32)CC1,inactive,–,–
COc1cc(C(=O)NC(=S)Nc2cccc(NC(=O)c3ccccc3)c2)cc(OC)c1OC,inactive,–,–
COC1C(OC(=O)/C=C/C=C/C=C/C=C/C(=O)O)CCC2(CO2)C1C1(C)OC1CC=C(C)C (stereo not given),–,-3.3% (inactive),–
O=C(NCC1(c2nc(-c3ccccc3)cs2)CCOCC1)c1cccc(-c2noc(C(F)(F)F)n2)c1,inactive,–,–
COc1ccc(CCN(C)CCCOc2nsc(-c3ccccc3)n2)cc1OC,inactive,–,–
CN[C@H]1CC[C@@H](c2ccc(Cl)c(Cl)c2)c2ccccc21,–,–,15 µM (active)
O=[N+]([O-])c1ccc(Oc2ccc3c(c2)CCC(c2ccccc2)O3)nc1 (stereo not given),inactive,–,–
Cc1c(NC(=O)c2cc3c(s2)CCCC3)cccc1-c1cn(C)c(=O)c(Nc2ccc(C3C(=O)N(C)CCN3C)cc2)n1 (stereo not given),inactive,–,–
O=C(Nc1ccccc1C(=O)Nc1ccc(CCO)cc1)c1ccc([N+](=O)[O-])cc1,inactive,–,–
CC(C)Nc1nc(Nc2ccccc2)nc(-c2ccccc2)n1,inactive,–,–
CCOc1nc(NC(=O)Cc2cc(OC)ccc2OC)cc(N)c1C#N,inactive,–,–
COc1ccccc1OCCN1CC(COc2cccc3[nH]c4ccccc4c23)OCC1=O (stereo not given),inactive,–,–
COc1ccc(C(=O)O[C@H]2C=COC=C3C=C4C(=O)N(C)C(=S)C(=O)N4[C@@H]32)cc1Oc1cc(C=O)ccc1O,inactive,–,–
CCNC1(C(N)=O)CCN(c2ncnc3c2nc(-c2ccccc2Cl)n3-c2ccc(Cl)cc2)CC1,inactive,–,–
CC1(C)CCCC2(C)C1C(OC(=O)/C=C/C=C/C=O)C=C1COC(=O)C12O (stereo not given),inactive,–,–

# Reference: PubChem BioAssay (NCATS)
